Experimental data taken from PubChem BioAssay AID2113 (National Center for Advancing Translational Sciences (NCATS), 2009).
Results filed as inconclusive are left out. Where a call stands in place of a potency, no number is given. Calls of active or inactive are those of the source. Calls come from the whole dose curve; as a rule, active = well fitted curve in either direction with a large enough effect; inconclusive = small, poorly fitted or top-dose-only effect; inactive = no such curve, though single readings can be large or run the other way.

Biological target: Lysosomal alpha-glucosidase (Homo sapiens) (UniProt P10253)
Assay: Confirmation of Inhibitors and Activators of Human alpha-Glucosidase From Spleen Homogenate
Conditions: alpha-glucosidase enzyme activity; series mostly up to 60.5 µM
In short: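 Fluorogenic assay using human spleen homogenate (1 ug) as enzyme source with 1 mM 4-methylumbelliferyl-alpha-D-glucopyranoside, pH 5.0 citrate buffer, 40 min at 37 C. 4-MU read (Ex 365/Em 440) after NaOH/glycine stop; AC50 from Hill fits.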

Compound | Potency
O=S(=O)(c1ccc(F)cc1)N1CCOCC1 | inactive
CC(=O)Nc1ccc(S(=O)(=O)/N=C2/NC(=O)/C(=C\c3ccco3)S2)cc1 | inactive
OCC(CO)NC1C[C@](O)(CO)[C@@H](O)[C@H](O)[C@H]1O (some centres not stated) | inactive
O=c1[nH]cc(CCc2ccccc2)c2ncncc12 | inactive
O=S(=O)(c1ccc(Cl)cc1)N1CCOCC1 | inactive
CCc1ccc(N=CC23c4ccccc4C(c4ccccc42)C2C(=O)N(c4ccc(OC)cc4)C(=O)C23)cc1 (configuration not stated) | inactive
CC1(C)CC(=O)c2cc(C(=O)NC3CCSC3=O)c(=O)n(-c3ccccc3)c2C1 (configuration not stated) | inactive
COC(=O)c1cc(OC)c(OC)cc1NC(=O)CCCCCN1C(=O)CCC1=O | inactive
COCCNS(=O)(=O)c1ccc2c(c1)n(C)c(=O)n2C | inactive
Cc1ccc(S(=O)(=O)N2CCOCC2)cc1 | inactive
COC(=O)c1ccc(C(=O)OC)c(NC(=S)N2CCOCC2)c1 | inactive
C(=C/c1nccc2c1[nH]c1ccccc12)/c1ccc2c(c1)OCO2 | inactive
Cc1noc(C)c1S(=O)(=O)N(CC(=O)N1CCc2ccccc21)c1ccc(C(C)C)cc1 | inactive
O=C(/C=C/c1ccc(O)c(O)c1)c1ccc(O[C@@H]2O[C@H](CO)[C@@H](O)[C@H](O)[C@H]2O)c(O)c1O | inactive
c1csc(-c2nc(NCC3CCCO3)c3ccccc3n2)c1 (configuration not stated) | inactive
N#CCCN1CCN(S(=O)(=O)c2ccc(S(=O)(=O)N3CCOCC3)cc2)CC1 | inactive
CN(C)N=C1c2cc(S(=O)(=O)N3CCOCC3)ccc2-c2ccc(S(=O)(=O)N3CCOCC3)cc21 | inactive
